The campaign covered roughly 190,000 compounds. About 1,300 (0.68%) were called active. For the sample, actives were picked, then their nearest neighbours and some compounds at random. Unmarked numbers belong to inactive results. Cut-off read from the data, not from the text of the source: active = inhibition above about 50%; inactive = the rest.
target: Mannose-6-phosphate isomerase (Homo sapiens) (UniProt P34949); assay: human PMI inhibitors, high substrate, primary screen, biochemical, fluorescence intensity, high mannose 6-phosphate (AID 1220); details: recombinant PMI enzyme, coupled fluorescence intensity; at 20 µM; hits give high values
Sequence (P34949 whole entry, looked up): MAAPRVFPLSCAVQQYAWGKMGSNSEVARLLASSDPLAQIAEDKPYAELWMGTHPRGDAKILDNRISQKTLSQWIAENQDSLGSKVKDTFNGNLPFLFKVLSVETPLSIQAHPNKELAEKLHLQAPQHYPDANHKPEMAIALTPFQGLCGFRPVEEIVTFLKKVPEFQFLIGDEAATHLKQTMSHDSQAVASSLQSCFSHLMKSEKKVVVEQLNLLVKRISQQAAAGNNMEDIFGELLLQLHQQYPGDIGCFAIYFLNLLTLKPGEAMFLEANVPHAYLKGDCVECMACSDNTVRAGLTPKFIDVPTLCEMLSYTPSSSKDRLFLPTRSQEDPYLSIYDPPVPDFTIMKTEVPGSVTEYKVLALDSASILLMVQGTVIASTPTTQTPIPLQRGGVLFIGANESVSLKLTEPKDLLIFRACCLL

Row | Structure (SMILES) | inhibition
1 | CCOC(=O)c1ccc(N2C(=O)CC(N3CCOCC3)C2=O)cc1 (stereo unspecified) | -0.3%
2 | CCOc1ccc(-c2nc(C#N)c(NCC(C)C)o2)cc1 | -0.5%
3 | COCCCn1c(=N)c(C(=O)NCC2CCCO2)cc2c(=O)n3cccc(C)c3nc21 (stereo unspecified) | 53.6% (active)
4 | O=C1CN(CC(=O)N2CCOCC2)c2ccccc2O1 | 51.9% (active)
5 | CCOC(=O)N1CCN(C(=O)Nc2ccc3nccnc3c2)CC1 | 55.1% (active)
6 | O=C1CC(N2CCN(c3ccccc3)CC2)C(=O)N1c1ccc2c(c1)OCO2 (stereo unspecified) | -2%
7 | CCOc1cc(N2CCOCC2)c(OCC)cc1NC(=O)Cc1cccc(OC)c1 | 8.1%
8 | CCN(CC)CCNC(=O)C(C(=O)c1ccccc1)n1ccccc1=O (stereo unspecified) | 1.8%
9 | Cc1ccc(-c2nnc(-c3ccccc3)c(-c3ccccc3)n2)cc1 | -0.5%
10 | Cn1c(Cn2c(=O)sc3ccccc32)nnc1SCC(=O)NCC1CCCO1 (stereo unspecified) | 2.5%
11 | Cc1nnc(C)c2c(C)n(-c3ccccc3N)c(C)c12 | 56.3% (active)
12 | Cc1cccc(NC(=O)NCC(F)(F)F)n1 | -6.3%
13 | O=[N+]([O-])c1ccc(O)c2ncccc12 | 9%
14 | O=C(/C=C\c1ccccc1)Oc1cccc2cccnc12 | 51.9% (active)
15 | CCOc1ccc(N2C(=O)/C(=C/c3ccc(C)o3)N(C)C2=S)cc1 | 43.2%
16 | Cc1nc2ccc(C(C(F)(F)F)(C(F)(F)F)C(F)(F)F)cc2[nH]1 | 14.4%
17 | c1ccc(N2CCN(c3cnc4ccccc4n3)CC2)cc1 | 5%
18 | CC(C)CC1NC(=O)N(CC(=O)N2CCCc3ccccc32)C1=O (stereo unspecified) | -5.9%
19 | Cc1oc(C(C)(C)C)c(CN2CCOCC2)c1C(=O)O | -2.9%
20 | O=C(COC(=O)/C=C/c1cccc([N+](=O)[O-])c1)NCCCN1CCCC1=O | -2.9%
21 | CCOc1cc2[nH]c(=O)n(CCCN3CCN(c4ccc(OC)cc4)CC3)c(=O)c2cc1OCC | 21.4%
22 | COC(=O)c1ccccc1OCCOc1ccccc1C(=O)OC | 2.8%
23 | CN(C)c1ccc(/C=N/Nc2cc(N3CCOCC3)nc(N3CCOCC3)n2)cc1 | 60.4% (active)
24 | CCOC(=O)C1Sc2ccccc2NC1=O (stereo unspecified) | 36.5%

Row | Structure (SMILES) | inhibition
25 | CCOC(=O)C1=C(c2ccccc2)OC(N)=C(C#N)C1c1cccnc1 (stereo unspecified) | 11.6%
26 | CCOC(=O)c1c(C)oc2c1c(C(c1cccnc1)N1CCCCC1)c(O)c1ccccc12 (stereo unspecified) | 26.9%
27 | Cc1ccc2nc(N3CCOCC3)c(C=O)c(=O)n2c1 | 2.9%
28 | CC1CCCC(C)N1/N=C/c1ccc(Cl)cc1 (stereo unspecified) | -10.4%
29 | CCC1CCCCN1CCNC(=O)C1CCN(S(=O)(=O)c2c(C)noc2C)CC1 (stereo unspecified) | 1.5%
30 | Cc1cccc(CCN(CC(=O)NC2CCCCC2)C(=O)c2csnn2)c1 | -6%
31 | O=C1CN(CC(=O)Nc2cccc(Cl)c2Cl)c2ccccc2N1 | -43.6%
32 | CN1CCN(c2ccccc2NC(=O)c2sc3ccccc3c2Cl)CC1 | 62.3% (active)
33 | N#Cc1cnc2c(-c3ccccc3)c(-c3ccccc3)nn2c1N | 15.3%
34 | Cc1nc(-c2ccc(C(=O)Nc3ccccc3F)cc2)cs1 | -3.7%
35 | CCOc1ccccc1NC(=O)c1ccc2nccnc2c1 | 14.2%
36 | Cn1c(C(=O)O)cnc1Sc1ncc(C(F)(F)F)cc1Cl | -17.5%
37 | Cc1cc(-c2ccco2)n(-c2ccccc2)n1 | 50.5% (active)
38 | Cc1ccc(NC(=O)c2ccn(C)n2)c(Br)c1 | 6%
39 | Cn1c2c(c(=O)n(C)c1=O)[C@@H]1c3c(ccc4ccccc34)OC[C@@H]1CO2 | -2.5%
40 | O=Cc1ccc2noc(-c3ccc(F)cc3)c2c1 | -86.8%
41 | O=C(c1noc2c1CCCC2)N1CCN(c2ccccc2)CC1 | 3.6%
42 | COCCCNC(=S)NNC(=O)c1ccc(S(=O)(=O)N2CCC(C)CC2)cc1 | -5.4%
43 | O=c1c2ccccc2sn1-c1ccccc1 | 62.8% (active)
44 | Cc1cc(N)ccc1NC(=O)c1ccccc1 | 12.9%
45 | O=C(O)c1cc(-c2ccccc2)n(-c2ccc(Cl)cc2)n1 | -7.9%
46 | C#CCNC(=O)C1=C[C@H](c2ccc(Br)cc2)C[C@H](OCCCCO)O1 | 37.7%
47 | c1ccc2c(c1)ccc1ncccc12 | -5.5%
48 | O=C(COc1ccc(Cl)cc1)N1CCN(c2ccc([N+](=O)[O-])c(N3CCCCC3)c2)CC1 | 12.2%

Row | Structure (SMILES) | inhibition
49 | Cn1c(SCC(=O)Nc2cccc(Br)c2)nnc1-c1cc2ccccc2o1 | -14.1%
50 | CC(=O)N1CCc2cc(NC(=O)c3ccc(C)cc3)ccc21 | 3.7%
51 | Cc1cccc(/N=C/c2c(O)ccc3oc4c(c23)CCCC4)n1 | 13.6%
52 | Oc1ccc2ccccc2c1/C=N/c1nc2c(s1)CCCC2 | 46.1%
53 | COc1cc(CN2CCN(Cc3ccc(C)cc3)C(CCO)C2)cc(OC)c1O (stereo unspecified) | 61.9% (active)
54 | CS(=O)(=O)N(Cc1ccccc1)c1ccc(C(=O)N2CCOCC2)cc1 | 11.2%
55 | O=C(Nc1ccccc1-c1ccccc1)C1CCC1 | 8.4%
56 | O=C1CCC(C(=O)OC(C(=O)c2c[nH]c3ccccc23)c2ccccc2)=NN1 (stereo unspecified) | -1.8%
57 | CN(c1ccc(OCC(=O)Nc2nc(-c3ccccc3)cs2)cc1)S(=O)(=O)c1ccc(F)cc1 | 8.4%
58 | Cc1cc(=O)[nH]c(N/N=C/c2ccc([N+](=O)[O-])cc2)n1 | -4.6%
59 | O=C1C=C(Nc2ccc(O)cc2)CC(c2ccco2)C1 (stereo unspecified) | 60.2% (active)
60 | Cc1nn(-c2ccc(Cl)cc2)c(N)c1C(O)(CSc1nccn1C)C(F)(F)F (stereo unspecified) | 10.3%
61 | CC(/C=N\Nc1nnc2c(n1)[nH]c1c(C)cccc12)=C\c1ccco1 | 7%
62 | CCn1c(=O)c(C(=O)NNS(=O)(=O)c2ccc(Cl)cc2)c(O)c2ccccc21 | -7.4%
63 | O=C(Cn1ccc([N+](=O)[O-])n1)N1CCc2ccccc21 | 6.2%
64 | O=C(Oc1cccc2cccnc12)c1ccc(N2C(=O)C3C4CCC(C4)C3C2=O)cc1 (stereo unspecified) | 50.5% (active)
65 | COC(=O)Nc1cccn(Cc2c(Cl)cccc2Cl)c1=O | 58.7% (active)
66 | O=C1NC(c2ccc(-c3ccccc3[N+](=O)[O-])o2)C(C(=O)c2ccccc2)C(O)(C(F)(F)F)N1 (stereo unspecified) | 50.5% (active)
67 | Cc1cc(N2CCN(c3ccc([N+](=O)[O-])c4cccnc34)CC2)c2ccccc2n1 | 46.7%
68 | NC(=O)C1=C[C@H](c2ccc(Br)cc2)C[C@H](OCc2ccc(CO)cc2)O1 | 51% (active)
69 | COCCn1c(N)c(S(=O)(=O)c2cccs2)c2nc3ccccc3nc21 | 4.3%
70 | O=C(c1ccccc1F)N1CCN(c2ccc([N+](=O)[O-])c3ncccc23)CC1 | 38.3%
71 | CC1CCN(C(=O)Nc2ccc3nsnc3c2)CC1 | 62% (active)
72 | Nc1c(C(=O)Nc2ccccc2)sc2nc(-c3ccco3)ccc12 | 15.1%

Row | Structure (SMILES) | inhibition
73 | CC(=O)Oc1ccc2c(C)cc(=O)oc2c1 | 2%
74 | O=C(/C=C\c1ccco1)Oc1cccc2cccnc12 | 34.3%
75 | COc1cc(C(=O)ON=C2C(C)=CC(=O)C=C2C)cc(OC)c1OC | 71.8% (active)
76 | CC1Cc2cc(/C(O)=C3/C(=O)C(=O)N(CCCn4ccnc4)C3c3cccnc3)ccc2O1 (stereo unspecified) | 3.7%
77 | Cn1nnc2cc(C(=O)N3CCCCCC3)ccc21 | 0.1%
78 | CCNC(=O)Nc1ccccc1C(=O)OC | -5.5%
79 | O=C(NCC1CCCCC1)C1CCCN(C(=O)NC2CCCCC2)C1 (stereo unspecified) | -1.6%
80 | NC(=O)C1=C[C@@H](c2ccc(Br)cc2)C[C@@H](OCc2ccc(CO)cc2)O1 | 27.4%
81 | CCOC(=O)c1c(C)nc2c(c1-c1ccccc1)C(=O)c1ccccc1-2 | -34.4%
82 | O=C(Cn1cncn1)NCc1ccc(Cl)cc1 | -13.3%
83 | CCc1c(C(=O)Nc2ccc(OC)c(Cl)c2)[nH]c(C)c1C(C)=O | -0.2%
84 | COC(=O)C1=C(C)OC(N)=C(C#N)C1c1ccccc1 (stereo unspecified) | -8.8%
85 | Oc1ccc(N=Cc2ccc(O)c(O)c2)cc1 | 52.6% (active)
86 | CCCc1cc(=O)[nH]c(SCC(=O)N(C)Cc2ccccc2)n1 | 10.9%
87 | Cc1ccc2nc(N3CCCCC3)c(C=O)c(=O)n2c1 | -6.8%
88 | Cc1ccc(O)c(C(=O)c2cnn(-c3ccccc3)c2)c1 | 12.6%
89 | CCCCn1c(N)c(S(=O)(=O)c2ccc(C)cc2)c2nc3ccccc3nc21 | 20.2%
90 | Cc1ccc(S(=O)(=O)Nc2ccc(O)c(Sc3ncn[nH]3)c2)cc1 | 27.6%
91 | CN(C(=O)c1ccccc1)c1ccc(OCC(=O)NC2CCS(=O)(=O)C2)cc1 (stereo unspecified) | 11.6%
92 | COC(=O)c1cn(C)c2ccc(S(=O)(=O)N3CCOCC3)cc2c1=O | 0.8%
93 | Cc1ccc(-c2nc(N)sc2C)cc1 | -10.2%
94 | CC1(C)CC(=O)C2=C(C1)Nc1cc(C(=O)c3ccccc3)ccc1NC2c1ccccn1 (stereo unspecified) | -4.3%
95 | CCOP(=O)(CC(C(C)=O)C(O)c1ccccc1)OCC (stereo unspecified) | 11.7%
96 | O=C(N/N=C/c1ccc(Br)o1)c1cccnc1 | 5.3%
